# Experimental data: the supplement of paper PMC7366291
# Where a name gives a salt, the structure may show the parent alone. ± gives the standard deviation or the standard deviation of the averaged measurements.
# What was measured:
# Conditions in all cases: 25 µM; exposure: 24-48 hpf
# [1] = tested on: Danio rerio Tg(wt1b:EGFP) embryo, pronephros; experiment: glomerular separation, fold change vs DMSO control; higher = glomeruli further apart (abnormal)
# Outline: (§1)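 Distances and angles describing the pronephros were computed by a Fiji macro from 16 reference points set manually on maximum projections of dorsal images. These images came from dechorionated Tg(wt1b:EGFP) zebrafish embryos held in agarose-filled 96-well plates after exposure to 25 μM compound in 0.5% DMSO, in HEPES-buffered E3 with 0.003% PTU, from 24 to 48 hpf at 28.5°C. Any value more than 2 SD from the feature mean was excluded. Features are stated as fold change relative to the mean of same-day DMSO-treated embryos.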
# [2] = tested on: Danio rerio Tg(wt1b:EGFP) embryo, pronephros; experiment: glomerular width (mean of left and right), fold change vs DMSO control; higher = wider glomerulus
# Outline: as §1
# [3] = tested on: Danio rerio Tg(wt1b:EGFP) embryo, pronephros; experiment: fraction of imaged embryos annotated as normal kidney; higher = less nephrotoxic; extreme values may be limits of the assay
# Outline: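 The value given is the share of embryos in each treatment scored as having a normal kidney. To obtain it, dechorionated Tg(wt1b:EGFP) zebrafish embryos were treated from 24 to 48 hpf at 28.5°C with 25 μM compound in 0.5% DMSO, in 5 mM HEPES-buffered E3 with 0.003% PTU. Pronephroi were imaged by widefield fluorescence (470 nm, 10 z-slices), and every embryo was annotated by hand from maximum projections.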
# [4] = tested on: Danio rerio Tg(wt1b:EGFP) embryo, pronephros; experiment: pronephric angle neck segment to proximal convoluted tubule (mean of left and right), fold change vs DMSO control; higher = larger pronephric angle
# Outline: as §1
smiles,measurement,setting,value
CC(NC(C)(C)C)C(=O)c1cccc(Cl)c1 (stereo unspecified) [Bupropion hydrochloride],glomerular separation,[1],0.797 ± 0.2
same,glomerular width,[2],1.026 ± 0.0015
same,fraction of imaged embryos annotated as normal kidney,[3],1
same,pronephric angle neck segment,[4],1.03 ± 0.011
C=C1C[C@@H]2[C@H](CC[C@]3(C)C(=O)CC[C@@H]23)[C@@]2(C)C=CC(=O)C=C12 [Exemestane],glomerular separation,[1],0.893 ± 0.38
same,glomerular width,[2],0.932 ± 0.065
same,fraction of imaged embryos annotated as normal kidney,[3],0.727
same,pronephric angle neck segment,[4],1.25 ± 0.036
CC(C)C[C@H]1C(=O)N2CCC[C@H]2[C@]2(O)O[C@](NC(=O)[C@@H]3C=C4c5cccc6[nH]c(Br)c(c56)C[C@H]4N(C)C3)(C(C)C)C(=O)N12 [Bromocryptine mesylate],glomerular separation,[1],1.01 ± 0.34
same,glomerular width,[2],1.12 ± 0.012
same,fraction of imaged embryos annotated as normal kidney,[3],0.833
same,pronephric angle neck segment,[4],0.985 ± 0.022
O=P1(NCCCl)OCCCN1CCCl (stereo unspecified) [Ifosfamide],glomerular separation,[1],1.05 ± 0.39
same,glomerular width,[2],0.999 ± 0.045
same,fraction of imaged embryos annotated as normal kidney,[3],0.833
same,pronephric angle neck segment,[4],1.06 ± 0.023
CC(=O)OCC(=O)[C@H]1CC[C@H]2[C@@H]3CC[C@H]4C[C@H](O)CC[C@]4(C)[C@H]3C(=O)C[C@]12C [Alfadolone acetate],glomerular separation,[1],1.22 ± 0.64
same,glomerular width,[2],0.942 ± 0.057
same,fraction of imaged embryos annotated as normal kidney,[3],0.75
same,pronephric angle neck segment,[4],1 ± 0.018
CC(=O)OC1CN2CCC1CC2 (stereo unspecified) [Aceclidine Hydrochloride],glomerular separation,[1],0.978 ± 0.38
same,glomerular width,[2],1.053 ± 0.01
same,fraction of imaged embryos annotated as normal kidney,[3],0.917
same,pronephric angle neck segment,[4],0.99 ± 0.044
NCC1(CC(=O)O)CCCCC1 [Gabapentin],glomerular separation,[1],0.802 ± 0.29
same,glomerular width,[2],0.9761 ± 0.0014
same,fraction of imaged embryos annotated as normal kidney,[3],0.75
same,pronephric angle neck segment,[4],0.981 ± 0.016
O=C1CC[C@@]2(O)[C@H]3Cc4ccc(O)c5c4[C@@]2(CCN3CC2CC2)[C@H]1O5 [Naltrexone hydrochloride dihydrate],glomerular separation,[1],0.749 ± 0.22
same,glomerular width,[2],1.124 ± 0.0082
same,fraction of imaged embryos annotated as normal kidney,[3],0.833
same,pronephric angle neck segment,[4],1.03 ± 0.058
C=C(C)[C@@H]1[C@H]2OC(=O)[C@@H]1[C@]1(O)C[C@H]3O[C@]34C(=O)O[C@H]2[C@]14C [Picrotoxinin],glomerular separation,[1],1.19 ± 0.57
same,glomerular width,[2],0.973 ± 0.011
same,fraction of imaged embryos annotated as normal kidney,[3],0.917
same,pronephric angle neck segment,[4],1.01 ± 0.03
CC(C)(N)Cc1ccccc1 [Phentermine hydrochloride],glomerular separation,[1],0.886 ± 0.21
same,glomerular width,[2],0.981 ± 0.035
same,fraction of imaged embryos annotated as normal kidney,[3],0.917
same,pronephric angle neck segment,[4],0.979 ± 0.031
"NCC(CC(=O)O)c1ccc(Cl)cc1 (racemic) [Baclofen (R,S)]",glomerular separation,[1],0.757 ± 0.3
same,glomerular width,[2],0.933 ± 0.0029
same,fraction of imaged embryos annotated as normal kidney,[3],0.833
same,pronephric angle neck segment,[4],0.829 ± 0.056
CN1[C@@H]2CC[C@H]1C[C@@H](OC1c3ccccc3CCc3ccccc31)C2 [Deptropine citrate],glomerular separation,[1],0.934 ± 0.35
same,glomerular width,[2],0.947 ± 0.035
same,fraction of imaged embryos annotated as normal kidney,[3],1
same,pronephric angle neck segment,[4],0.939 ± 0.061
C[C@@H]1CC[C@H]2[C@@H](C)C(=O)O[C@@H]3O[C@@]4(C)CC[C@@H]1[C@]32OO4 [Artemisinin],glomerular separation,[1],0.996 ± 0.38
same,glomerular width,[2],0.9517 ± 0.0011
same,fraction of imaged embryos annotated as normal kidney,[3],1
same,pronephric angle neck segment,[4],1.05 ± 0.054
COc1ccc(CN2CCNCC2)c(OC)c1OC [Trimetazidine dihydrochloride],glomerular separation,[1],0.91 ± 0.3
same,glomerular width,[2],0.96 ± 0.014
same,fraction of imaged embryos annotated as normal kidney,[3],0.917
same,pronephric angle neck segment,[4],0.982 ± 0.044
"CN1CCC2(C)c3cc(O)ccc3N(C)C12 (single isomer, unassigned; (-)) [(-)-Eseroline fumarate salt]",glomerular separation,[1],0.883 ± 0.34
same,glomerular width,[2],1.01 ± 0.025
same,fraction of imaged embryos annotated as normal kidney,[3],0.917
same,pronephric angle neck segment,[4],1.02 ± 0.043
CC(N)C(O)c1ccccc1 (stereo unspecified) [Phenylpropanolamine hydrochloride],glomerular separation,[1],0.921 ± 0.29
same,glomerular width,[2],0.982 ± 0.054
same,fraction of imaged embryos annotated as normal kidney,[3],0.917
same,pronephric angle neck segment,[4],1.07 ± 0.027
CC(=O)O[C@H]1CC[C@@]2(C)C(=CC[C@@H]3[C@@H]2CC[C@]2(C)C(=O)CC[C@@H]32)C1 [Dehydroisoandosterone 3-acetate],glomerular separation,[1],1.13 ± 0.35
same,glomerular width,[2],0.896 ± 0.056
same,fraction of imaged embryos annotated as normal kidney,[3],0.917
same,pronephric angle neck segment,[4],1.02 ± 0.043
CN(C)C(=O)Oc1cc(OC(=O)N(C)C)cc(C(O)CNC(C)(C)C)c1 (stereo unspecified) [Bambuterol hydrochloride],glomerular separation,[1],0.925 ± 0.31
same,glomerular width,[2],0.915 ± 0.035
same,fraction of imaged embryos annotated as normal kidney,[3],1
same,pronephric angle neck segment,[4],1.01 ± 0.021
COc1ccc(C(=O)N2CCCC2=O)cc1 [Aniracetam],glomerular separation,[1],0.837 ± 0.17
same,glomerular width,[2],1.06 ± 0.052
same,fraction of imaged embryos annotated as normal kidney,[3],0.75
same,pronephric angle neck segment,[4],1.02 ± 0.019
C[C@H](N)[C@H](O)c1ccc(O)c(O)c1 [Levonordefrin],glomerular separation,[1],1.13 ± 0.33
same,glomerular width,[2],1.04 ± 0.016
same,fraction of imaged embryos annotated as normal kidney,[3],0.667
same,pronephric angle neck segment,[4],0.982 ± 0.012
CCC1(CC)C(=O)C=CNC1=O [Pyrithyldione],glomerular separation,[1],0.785 ± 0.31
same,glomerular width,[2],1.034 ± 0.0093
same,fraction of imaged embryos annotated as normal kidney,[3],0.727
same,pronephric angle neck segment,[4],0.9934 ± 0.0041
CC(C)(C)NCC(O)c1cc(Cl)c(N)c(Cl)c1 (stereo unspecified) [Clenbuterol hydrochloride],glomerular separation,[1],1.04 ± 0.33
same,glomerular width,[2],1.08 ± 0.032
same,fraction of imaged embryos annotated as normal kidney,[3],0.75
same,pronephric angle neck segment,[4],1 ± 0.067
COc1ccc(OC)c(C(O)C(C)N)c1 (stereo unspecified) [Methoxamine hydrochloride],glomerular separation,[1],0.886 ± 0.22
same,glomerular width,[2],0.9725 ± 0.0077
same,fraction of imaged embryos annotated as normal kidney,[3],0.75
same,pronephric angle neck segment,[4],0.976 ± 0.021
C[C@]12CC[C@H]3[C@@H](CCC4=CC(=O)CC[C@@H]43)[C@@H]1CC[C@@H]2O [Nandrolone],glomerular separation,[1],1.02 ± 0.42
same,glomerular width,[2],0.8978 ± 0.0049
same,fraction of imaged embryos annotated as normal kidney,[3],0.833
same,pronephric angle neck segment,[4],0.95 ± 0.015
